Assay results published in PubChem BioAssay AID2592 (National Center for Advancing Translational Sciences (NCATS), 2010).
Inconclusive results are not listed. Active and inactive are the calls of the source. Calls come from the whole dose curve; as a rule, active = well fitted inhibition curve with a large enough effect; inconclusive = small, poorly fitted or top-dose-only effect, or effect the other way; inactive = flat fitted curve, though single readings scatter.

These molecules were tested against Lysosomal acid glucosylceramidase (Homo sapiens) (UniProt P04062) (assay: qHTS Assay for Inhibitors and Activators of N370S glucocerebrosidase as a Potential Chaperone Treatment of Gaucher Disease: Activity in Non-Mutant Spleen Homogenate). Conditions: human spleen homogenate GC, 4MU-glucoside fluorescence; series mostly up to 57.5 µM.
Lysosomal acid glucosylceramidase (Homo sapiens), sequence (P04062 whole entry, looked up): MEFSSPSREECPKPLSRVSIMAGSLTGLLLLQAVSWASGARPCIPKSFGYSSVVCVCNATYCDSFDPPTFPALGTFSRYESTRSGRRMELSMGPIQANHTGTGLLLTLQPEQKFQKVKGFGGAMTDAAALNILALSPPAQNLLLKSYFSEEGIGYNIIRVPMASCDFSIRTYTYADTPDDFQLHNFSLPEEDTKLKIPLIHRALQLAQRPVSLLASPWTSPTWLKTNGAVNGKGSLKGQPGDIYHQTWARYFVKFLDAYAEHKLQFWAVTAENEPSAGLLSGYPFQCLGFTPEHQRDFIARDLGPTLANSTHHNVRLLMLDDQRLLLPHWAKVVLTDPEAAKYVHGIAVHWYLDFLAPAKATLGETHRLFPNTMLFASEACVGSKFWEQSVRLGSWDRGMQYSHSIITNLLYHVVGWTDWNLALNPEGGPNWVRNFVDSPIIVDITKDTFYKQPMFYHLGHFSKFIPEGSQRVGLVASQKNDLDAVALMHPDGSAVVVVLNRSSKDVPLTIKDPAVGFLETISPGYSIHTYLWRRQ
Source text: NIH Chemical Genomics Center [NCGC] NIH Molecular Libraries Probe Production Centers Network [MLPCN] MLPCN Grant: MH086442-01 Assay Submitter (PI): Wei Zheng Glucocerebrosidase (GC) catalyzes the hydrolysis of beta-glucocerebroside to glucose and ceramide in lysosomes. Mutations in the glucocerebrosidase gene result in Gaucher disease, an autosomal recessive lysosomal storage disorder. Many of the mutations encountered in patients with Gaucher disease are missense alterations that may cause misfolding, decreased stability and/or mistrafficking of this lysosomal protein. […] These inhibitors include iminosugar analogs and three non-iminosugar inhibitors identified from a previous HTS of 62,000 compounds with the wild type recombinant enzyme. However, the enhancement of enzyme activity by the chaperone action of an enzyme inhibitor must be balanced against the direct inhibition of the enzyme. An enzyme activator could also function as a chaperone by binding to the enzyme and helping to correct its misfolding and mistrafficking. While activators for GC have not yet been identified, they may have better therapeutic potential than inhibitors. Therefore the discovery and development of chemical activators may provide a new strategy for the chaperone therapy. We have optimized a new assay using N370S mutant GC derived from the spleen of a Gaucher patient. […] In addition, the MLPCN compound library has expanded, which increases the chance of finding new and better probes. This confirmation assay tests for compound activity in spleen homogenate containing wildtype enzyme.
NCGC Assay Protocol Summary: This is a fluorogenic enzyme assay with 4-methylumbelliferyl-beta-D-glucopyranoside as the substrate and wildtype glucocerebrosidase from human spleen homogenate as the enzyme preparation. Upon the hydrolysis of this fluorogenic substrate, the resulting product, […] which can be detected by a standard fluorescence plate reader. Data were normalized to the controls for basal activity (without enzyme) and 100% activity (with enzyme). The AC50 values were determined from concentration-response data modeled with the standard Hill equation. Assay buffer: 50 mM citric acid (titrated with potassium phosphate to pH 5.0), 100 mM potassium chloride, 10 mM sodium chloride, 1 mM magnesium chloride, 0.01% Tween-20. 1536-well assay protocol: (1) Add 2 ul/well of spleen homogenate (27 ug final) (2) Add 23 nL compounds in DMSO solution. The final titration was 0.5 nM to 58 uM. (3) Add 2 ul of substrate (1 mM final) (4) Incubate at 37C for 40 min. (5) Add 2 ul stop solution (1M NaOH and 1M Glycine mixture, pH 10) (6) Detect the assay plate in a ViewLux plate reader (PerkinElmer) with Ex=365 nm and Em=440nm. Keywords: Glucocerebrosidase, beta-glucosidase, Gaucher Disease, pharmacological chaperone, chaperone therapy, high throughput screening, glucocerebrosidase inhibitor, MLSMR, MLSCN, NIH Roadmap, qHTS and NCGC
For `Cc1cc(C)cc(N(CC(=O)NC2CCCCCC2)S(=O)(=O)c2c(C)[nH]c(=O)[nH]c2=O)c1`, the Potency was 562 nM (active). `S=C(NCCCc1cnc[nH]1)NCCCN(Cc1ccc(Cl)c(Cl)c1)c1ccc(Br)cn1` was tested, and the Potency was 355 nM (active). For `O=S(=O)(c1ccc(Cl)cc1)N1CCN(c2nc(-c3cccs3)nc3ccccc23)CC1`, the Potency was 1000 nM (active). In the case of `N#Cc1ccc(S(=O)(=O)N2CCN(c3nc(-c4cccs4)nc4ccccc34)CC2)cc1`, the Potency is reported as 2510 nM (active). `O=S(=O)(c1ccc2c(c1)OCCO2)N1CCN(c2nc(-c3cccs3)nc3ccccc23)CC1` was tested, and the Potency was 447 nM (active). With `O=S(=O)(c1ccc2ccccc2c1)N1CCN(c2nc(-c3cccs3)nc3ccccc23)CC1` the Potency was 282 nM (active). With `NS(=O)(=O)c1ccc(S(=O)(=O)N2CCN(c3nc(-c4cccs4)nc4ccccc34)CC2)cc1` the Potency was 5010 nM (active). For `CC(C)C(C)NC(=O)CSc1nc2scc(-c3ccco3)c2c(=O)n1-c1ccccc1` (stereo not given), the Potency was “inactive”. In the case of `CC(C)(C)C(=O)OCCNc1nc(-c2ccccc2)nc2ccccc12`, the Potency is reported as 2240 nM (active). In the case of `O=S(=O)(c1ccccc1C(F)(F)F)N1CCN(c2nc(-c3cccs3)nc3ccccc23)CC1`, the Potency is reported as 398 nM (active).
